What all share (assay): Confirmatory Screen for Target Class Profiling of Small Molecule Inhibitors of Methyltransferases (AID 1745852); as to activity change, negative = inhibition: % is scaled to controls: 0 for no effect and ±100 for the full control effect
For assay [1], the target named is Catechol O-methyltransferase (Homo sapiens) (UniProt P21964). The following applies: MTase-Glo luminescence, SAH detection, recombinant enzyme; measured here: COMT max response; stronger effect = lower value.
Catechol O-methyltransferase (Homo sapiens), sequence (P21964 whole entry, looked up): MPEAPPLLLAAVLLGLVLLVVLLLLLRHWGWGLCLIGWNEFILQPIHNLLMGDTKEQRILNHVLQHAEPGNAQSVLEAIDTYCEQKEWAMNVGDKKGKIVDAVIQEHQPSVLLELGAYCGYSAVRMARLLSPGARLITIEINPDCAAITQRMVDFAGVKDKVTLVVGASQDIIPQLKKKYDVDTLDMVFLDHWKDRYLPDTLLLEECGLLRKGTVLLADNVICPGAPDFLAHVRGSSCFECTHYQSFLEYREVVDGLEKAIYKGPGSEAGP
In assay [2] the target is Guanidinoacetate N-methyltransferase (Homo sapiens) (UniProt Q14353). Conditions: MTase-Glo luminescence, SAH detection, recombinant enzyme; activity change, negative = inhibition: at 57.3 µM (top of the series) unless noted; series mostly up to 57.3 µM.
Assay [3] addresses Nicotinamide N-methyltransferase (Homo sapiens) (UniProt P40261). Conditions: MTase-Glo luminescence, SAH detection, recombinant enzyme; measured here: NNMT max response; stronger effect = lower value.
In assay [4] the target is Phenylethanolamine N-methyltransferase (Homo sapiens) (UniProt P11086). Conditions: MTase-Glo luminescence, SAH detection, recombinant enzyme; measured here: PNMT max response; stronger effect = lower value.
Phenylethanolamine N-methyltransferase (Homo sapiens), sequence (P11086 whole entry, looked up): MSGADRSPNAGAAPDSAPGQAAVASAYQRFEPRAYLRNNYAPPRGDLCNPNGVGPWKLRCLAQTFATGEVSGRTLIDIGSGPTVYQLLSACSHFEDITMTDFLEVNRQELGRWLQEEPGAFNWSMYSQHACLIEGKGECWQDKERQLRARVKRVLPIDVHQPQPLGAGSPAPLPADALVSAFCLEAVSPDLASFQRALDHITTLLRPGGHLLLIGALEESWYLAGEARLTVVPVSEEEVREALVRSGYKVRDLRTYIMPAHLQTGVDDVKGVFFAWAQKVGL

This is an account of results in PubChem BioAssay (NCATS).

Activity calls are given as the source filed them. Calls follow the shape of the full dose curve.
Potency is read from the fitted curve at half-maximal effect.

Nicotinamide N-methyltransferase (Homo sapiens), sequence (P40261 whole entry, looked up): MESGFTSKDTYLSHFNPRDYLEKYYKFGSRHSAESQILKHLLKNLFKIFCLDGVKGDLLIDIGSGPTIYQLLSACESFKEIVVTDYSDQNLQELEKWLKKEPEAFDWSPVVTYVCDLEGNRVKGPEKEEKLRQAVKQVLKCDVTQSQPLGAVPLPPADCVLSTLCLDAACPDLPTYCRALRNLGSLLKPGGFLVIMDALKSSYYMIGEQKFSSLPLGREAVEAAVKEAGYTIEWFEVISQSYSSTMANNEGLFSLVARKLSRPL

Turning to `CCCn1c(C)cnc1CC1CCN(C(=O)NCc2ccc(OC)cc2)C1` (centres undefined), the activity in assay [1] is -4.22%; in assay [3] it was -3.34%; in assay [4], -1.44%. Further, in assay [2], the activity change, negative = inhibition was 6.2%.
As to `CC(C)Cn1c(=O)c2ccccc2n2c(CCC(=O)Nc3ccc(F)c(F)c3)nnc12`, the activity in assay [1] is -1.85%; in assay [3], -38.2%; in assay [4] it was -5.35%. Further, the activity change, negative = inhibition in assay [2] worked out at 1.46%.
The corresponding values for `Cn1c(COc2cccc(CN3CCCC3)c2Cl)nnc1C1CC(N)C1` (centres undefined) are 0.772%, -2.09%, -1.62% and -2.28%.
As to `CCCC1c2cccn2CCN1C(=O)Nc1ccccc1C(F)(F)F` (centres undefined), the activity was -12.1% in assay [1], -18.7% in assay [3] and -13.3% in assay [4]. The activity change, negative = inhibition in assay [2] was -8.26%.
Consider `COc1ccc(CCNC(=O)c2ccc3c(=O)[nH]c4c(C(=O)NC5CCCC5)sc(=S)n4c3c2)cc1OC`, for which the activity in assay [1] is -35.3%; in assay [3], -49.2%; in assay [4], -23%. The Potency in assay [2] was 24.1 µM (active).
Take `COc1ccc(OC)c(NC(=O)c2sc(=S)n3c2[nH]c(=O)c2ccc(Cl)cc23)c1`: the results for the activity in assay [1], in assay [3] and in assay [4] were -83.1%, -72.9% and -84.9%, respectively. Moreover, in assay [2], the Potency is 24.1 µM (active).
With `Cn1ncc2c(N3CCN(S(N)(=O)=O)CC3)nc(C3CCCC3)nc21`, the activity was -8.84% in assay [1], -39.7% in assay [3] and -18% in assay [4]. Further, in assay [2], the activity change, negative = inhibition was -4.64%.
With `Cc1ccc(CN2C(=O)c3ccc(-c4ccco4)n3CC2(C)C(=O)NCc2ccc(Cl)cc2)cc1` (centres undefined), the activity was 0% in assay [1], -6.21% in assay [3] and 1.57% in assay [4]. Moreover, the Potency entry in assay [2] is “inactive”.
As to `O=C(CCc1nnc2n(Cc3ccc(F)cc3)c(=O)c3ccccc3n12)NCCN1CCCC1`, the activity in assay [1] is -4.07%; in assay [3], -16.1%; in assay [4] it was 2.1%. Besides, the activity change, negative = inhibition in assay [2] was -0.511%.
For `Cc1ccc(Cn2c(=O)c3ccccc3n3c(-c4cccc(C)c4)nnc23)cc1`, the activity in assay [1] was -4.65%; in assay [3], -4.69%; in assay [4] it was -4.19%. Besides, in assay [2], the activity change, negative = inhibition turned out to be 2.78%.
Consider `CCn1cc(CN2CCCC23CCN(c2cc(C)nc4ccccc24)CC3)c(C)n1`, for which the activity in assay [1] was 3.11%; in assay [3], -3.44%; in assay [4], 6.12%. Moreover, the activity change, negative = inhibition in assay [2] came to 4.01%.
For the molecule `CCCc1sc(NC(=O)C[C@H]2NC(=O)c3ccccc3NC2=O)nc1C(=O)OC`, the activity in assay [1] was 4.16%; in assay [3], -4.71%; in assay [4], 3.73%. Further, the activity change, negative = inhibition in assay [2] stood at 2.83%.
In the case of `O=C(Nc1ccc2ncnc(N3CCCCC3)c2c1)c1cc(F)ccc1F`, the activity in assay [1] was -70.5%; in assay [3] it was -79.2%; in assay [4], -80.3%. Moreover, the Potency in assay [2] is 21.5 µM (active).
On to `COc1cccc(N2C(=O)NC(=NC3CCCCC3)C23CCCN(CC2CCCCC2)C3)c1` (centres undefined), for which the activity in assay [1] is -0.686%; in assay [3], -50.3%; in assay [4] it was 1.19%. In assay [2], the activity change, negative = inhibition was determined as 10.7%.
As for `COC(=O)c1ccc(C)c2c1C1C=CCC1[C@@H](c1ccc(C(=O)O)cc1)N2` (some centres undefined), the activity is -11.4% in assay [1], -8.29% in assay [3] and -3.22% in assay [4]. The activity change, negative = inhibition in assay [2] was -1.6%.
With `COc1ccc(CCNc2nc3c(-c4cccc(F)c4)nnn3c3ccccc23)cc1OC`, the activity in assay [1] is -7.47%; in assay [3], -5.65%; in assay [4], -3.23%. For the same molecule, in assay [2], the activity change, negative = inhibition is -8.63%.
On to `O=C(NCCc1ccc(Cl)cc1)c1ccc2c(=O)[nH]c3c(C(=O)NCC4CCCO4)sc(=S)n3c2c1` (centres undefined), for which the activity in assay [1] is -36.2%; in assay [3], -49.4%; in assay [4], -36.4%. The Potency in assay [2] is 27.1 µM (active).
Regarding `COc1ccc(CCNC(=O)c2ccc3c(=O)[nH]c4c(C(=O)NCC5CCCO5)sc(=S)n4c3c2)cc1OC` (centres undefined), the activity was -41.4% in assay [1], -23.3% in assay [3] and -16.5% in assay [4]. In addition, the Potency in assay [2] is 27.1 µM (active).
As to `COc1ccccc1N1CCN(S(=O)(=O)c2cccc3c2C(=O)c2ccccc2C3=O)CC1`, the results for the activity in assay [1], in assay [3] and in assay [4] were -3.23%, -1.31% and -8.85%, respectively. The activity change, negative = inhibition in assay [2] amounted to 2.86%.
Take `Cc1ccc(NC(=O)N2CCc3c(c4ccccc4n3CC3CC3)C2)cc1`: the activity in assay [1] was found to be 6.89%; in assay [3], 5.96%; in assay [4], 6.82%. In assay [2], the activity change, negative = inhibition amounted to 14.5%.
As for `CC1CCCCN1CCCNC(=O)Cn1ccc2cc(S(=O)(=O)N3CCCCC3)ccc21` (centres undefined), the activity in assay [1] was 1.36%; in assay [3] it was 0.0396%; in assay [4], -0.622%. The activity change, negative = inhibition in assay [2] was 0%.
Consider `O=C(CCCc1nnc2n3nc(-c4ccccc4)nc3c3ccccc3n12)N1CCC(N2CCCCC2)CC1`, for which the activity is -14.2% in assay [1], -20.9% in assay [3] and -10.5% in assay [4]. For the same molecule, the activity change, negative = inhibition in assay [2] is -7.55%.
In the same order, the values of `CCCC1c2cccn2CCN1C(=O)NC1(CC(=O)OCC)CCCCC1` (centres undefined) are -3.29%, -5.96%, -9.82% and -0.613%.
The corresponding values for `c1ccc(CCN2CCNc3cc(NCc4cccnc4)ncc3C2)cc1` are 2.5%, -5.35%, -6.38% and 1.95% [at 85.7 µM].
For `Cc1nn(C(=O)CCC(=O)N2CCC(Cc3nncn3CC3CC3)CC2)c2ccccc12`, the activity was 6.63% in assay [1], -59.9% in assay [3] and 7.75% in assay [4]. In addition, the activity change, negative = inhibition in assay [2] worked out at 3.09%.
Turning to `Cc1ccc(Cn2c(=O)c3ccccc3n3c(CCC(=O)NCCCN4CCN(C)CC4)nnc23)cc1`, the activity is -2.75% in assay [1], -12.5% in assay [3] and 3.42% in assay [4]. Moreover, the activity change, negative = inhibition in assay [2] was -1.36%.
Take `CCN(CC)CCNC(=O)CCc1nnc2n(Cc3ccc(Cl)cc3)c(=O)c3ccccc3n12`: the activity is 2.48% in assay [1], -12.4% in assay [3] and 0% in assay [4]. The activity change, negative = inhibition in assay [2] was determined as 0%.
`CN(C)CCOCC1(C)COc2ccc(C(=O)Nc3ccc4[nH]ccc4c3)cc2N1` (centres undefined): the activity in assay [1] came to 1.58%; in assay [3], 2.73%; in assay [4] it was 0.534%. Further, in assay [2], the activity change, negative = inhibition was 9.89% [at 85.7 µM].
Regarding `N#Cc1cc(CN2CCCC(C(=O)Nc3cccc(-c4ccc(F)cc4)c3)C2)c[nH]1` (centres undefined), the results for the activity in assay [1], in assay [3] and in assay [4] were -4.34%, -14.2% and -5.67%, respectively. Besides, in assay [2], the activity change, negative = inhibition was -9.38%.
For the molecule `CCn1cc(CN2CCN(C(=O)c3cccs3)CC2)ccc1=O`, the figures for the activity in assay [1], in assay [3] and in assay [4] were 0.352%, -1.21% and -6.54%, respectively. The activity change, negative = inhibition in assay [2] is -2.5%.
`CCOc1ccccc1CN1CCC(Cc2nc(-c3cccnc3)n[nH]2)C1` (centres undefined): the activity in assay [1] was 2.59%; in assay [3] it was -34.4%; in assay [4], -0.0084%. The activity change, negative = inhibition in assay [2] is 0.265%.
